Drawing on PubChem BioAssay AID1566 (Sanford-Burnham Center for Chemical Genomics, 2009), this text covers inhibition for 97 molecules.

The whole screen tested about 290,000 compounds, of which about 1,800 (0.62%) were called active. For the sample, actives were picked, then their nearest neighbours and some compounds at random. Values without a mark were called inactive. No stated cut-off is given here; in the data, active means inhibition above about 50%; inactive means the rest.

The test is described as follows: NOD2 signaling inhibitors, cell-based, luminescence, uHTS, HEK293 (AID 1566). The conditions noted are these: HEK293 NOD2/NF-kB luciferase reporter, at 4 µM, hits give high values.
What is called inhibition is the drop in the measured response relative to a control, in per cent. `CCC(=O)OCn1nnc2ccccc2c1=O`: the inhibition was 7.6%.
`CCOCCCNCc1cc(Br)ccc1OCc1ccccc1`: the inhibition was 19%.
`Cc1ccc(C(=O)CSc2nnc3ccccn23)c(C)c1`: the inhibition is -52.8%.
On to `Cc1nc(SCc2ccc(F)cc2)c2oc3ccccc3c2n1`, for which the inhibition is 11.8%.
As to `Cc1cc2c(s1)c1cnn(Cc3ccccc3F)c(=O)c1n2C`, the inhibition was 10.1%.
Turning to `COc1ccc(S(=O)(=O)N/N=C\c2ccc3c(c2)OCO3)cc1`, the inhibition is 29.5%.
The same measure for `CN(C)S(=O)(=O)c1cccc(NC(=O)c2cnccn2)c1`: 6.9%; for `Cc1ccc2nc(-c3ccc(O)c(O)c3)cn2c1`: -51.7%; for `CCOc1ccc(/C=C/C(=O)Nc2ccc3[nH]c(=O)[nH]c3c2)cc1`: 6.2%.
Turning to `CCOc1ccc(C(=O)CCC(=O)O)cc1`, the inhibition was 16%.
Take `COCCn1c(C)cc(C(=O)COC(=O)c2ccc[nH]c2=O)c1C`: the inhibition was 29.6%.
Consider `O=C(N/C(=C\c1cccnc1)C(=O)N1CCCCC1)c1cccc(Br)c1`, for which the inhibition is 0.3%.
Take `CCCOc1ccc(/C=N/Nc2ccccc2[N+](=O)[O-])c(OCCC)c1`: the inhibition is 30.3%.
The value for `Cc1ccc(S(=O)(=O)NCCNC(=O)c2ccccc2)cc1` was -8%; that for `Cc1cccc(Oc2ccc(NC(=O)c3ccccc3C(=O)O)cc2)c1C` was 8.6%; that for `Cc1ncc(CO)c(/C=N/Nc2cccc(Cl)n2)c1O` was -52.5%.
The same measure for `Cc1ccc(NC(=O)Nc2cnc3ccccc3c2)cc1`: -175%; for `CC(=O)Nc1c(-c2ccc(F)cc2)nc2ccccn12`: -10.8%.
For `O=C(COC(=O)C12CC3CC(CC(C3)C1)C2)Nc1nccs1`, the inhibition was 33.4%.
For `CC(C(=O)NCc1ccccc1)N1CCN(c2ccc(F)cc2)CC1` (configuration not stated), the inhibition is 5.1%.
Regarding `CNC(=S)N/N=C/c1c(C)c(C(=O)c2ccc(F)cc2)n2ccccc12`, the inhibition was 25.2%.
For `Cc1ccccc1N=C1NC(=O)/C(=C/c2cccn2-c2cccc(C(=O)O)c2)S1`, the inhibition is 10.7%.
For the molecule `COc1cccc(CN2C(=O)C(C)N(C(=O)c3c(F)cccc3F)c3ccccc32)c1` (configuration not stated), the inhibition was 45.6%.
`Cc1ccc(NS(=O)(=O)c2cc(NC(=O)c3cc(=O)[nH]c(=O)[nH]3)ccc2Cl)c(C)c1`: the inhibition is 22.6%.
Regarding `O=C(NCCc1cccc(Cl)c1)c1ccc(OC2CCN(Cc3ccccn3)CC2)cc1`, the inhibition was 53.1% (active).
Turning to `COc1cc(C(=O)Nc2ccccc2N2CCOCC2)ccc1OCc1c(C)noc1C`, the inhibition was 1.5%.
Consider `C/C(Cn1nnc([N+](=O)[O-])n1)=N\NC(=O)c1cccc(Cl)c1`, for which the inhibition is 48.8%.
In the case of `O=C(N/N=C/c1ccccc1O)C1CC(=O)N(c2ccc(F)cc2)C1` (configuration not stated), the inhibition is 59.3% (active).
As for `CCN(CC)S(=O)(=O)c1cc(NC(=O)[C@@H](NC(N)=O)C(C)C)ccc1C`, the inhibition is 6.6%.
With `COc1ccc(NC(=O)c2sc3nc(N4CCOCC4)c4c(c3c2N)CCCC4)c(OC)c1`, the inhibition is 30.8%.
For the molecule `CC(=O)Nc1cc2nn(-c3ccccc3)nc2cc1Cl`, the inhibition is -133%.
Consider `COc1ccc(OCC(=O)Nc2cccc(NC(=O)c3ccco3)c2)cc1`, for which the inhibition is 1.8%.
As to `O=C(O)c1cccc(CN2C(=O)S/C(=C/c3cccc([N+](=O)[O-])c3)C2=O)c1`, the inhibition was -10.3%.
With `CCc1ccc(-c2nnn(CCC(=O)OC)n2)cc1`, the inhibition is 54.4% (active).
`COc1ccc(NC(=O)CSc2ncnc3c2sc2ccccc23)c(OC)c1`: the inhibition is -3.6%.
The same measure for `COc1ccc2cc(/C=C3\SC(=S)NC3=O)c(N3CCOCC3)nc2c1`: 42.8%.
The same measure for `Fc1ccc2[nH]c3c(N4CCN(Cc5ccc6c(c5)OCO6)CC4)ncnc3c2c1`: 55.3% (active); for `O=C(Nc1cccc2ccccc12)C1CCN(C(=O)NCc2ccccc2)CC1`: -12.5%.
The value for `Cc1nn(-c2ccccc2)c(=O)c2ccccc12` was -1.4%.
For the molecule `CCN(CC)S(=O)(=O)c1cc(NC(=O)C(CC(C)C)NC(N)=O)ccc1C` (configuration not stated), the inhibition is 57.5% (active).
Consider `O=C(COc1ccc(S(=O)(=O)NCc2ccccc2)cc1)NCC1CCCO1` (configuration not stated), for which the inhibition is -3%.
With `COc1ccc(-c2[nH]ncc2CN2CCN(c3ccccn3)CC2)c(OC)c1`, the inhibition was 11.3%.
The value for `O=C(NC1=C(Nc2ccc(Cl)cc2)C(=O)c2ccccc2C1=O)c1ccccc1` was 24.3%; that for `C(=N\Nc1ccc2ccccc2n1)/c1ccc2c(c1)OCCO2` was 67.8% (active); that for `CC(=O)CSc1nnc(Cc2ccc([N+](=O)[O-])cc2)o1` was 9.2%.
`Cc1cc(=O)[nH]c2ccc(S(=O)(=O)Nc3ccccc3)cc12`: the inhibition was 4.4%.
Take `CCn1c(SCC(=O)Nc2nc(-c3ccc(C)cc3)cs2)nnc1-c1ccccc1`: the inhibition was 29%.
As for `CCC(C(=O)NC1CCCC1)N(C(=O)Cn1nnc(-c2ccc(C)o2)n1)c1cccc(O)c1` (configuration not stated), the inhibition is 8.2%.
For the molecule `O=C(CCS(=O)(=O)c1ccccc1)NC12CC3CC(CC(C3)C1)C2`, the inhibition was -42.4%.
On to `CC1(C)Cc2c(sc(NC(=O)c3ccccc3)c2C(=O)O)CO1`, for which the inhibition was -27.1%.
The value for `O=C(Nc1nnc(C2CC2)s1)c1ccc(Cl)c(S(=O)(=O)N2CCc3ccccc3C2)c1` was 41.6%.
Consider `O=C(Oc1ccc(Cl)c2cccnc12)c1cccc([N+](=O)[O-])c1`, for which the inhibition is 13.8%.
Turning to `Cc1ccc(-c2cc(C(F)F)nc(N3CCOCC3)n2)cc1`, the inhibition was 15.5%.
For the molecule `CC(=O)Nc1cccc(-n2nnc(SCC(=O)Nc3ccccc3)n2)c1`, the inhibition is 0.6%.
Take `Cc1cc(C(=O)CN2C(=O)c3ccccc3C2=O)c(C)n1Cc1cccs1`: the inhibition was 19%.
Regarding `CCC1C/C(=C\c2cccnc2)C(=O)/C(=C/c2cccnc2)C1` (configuration not stated), the inhibition was 94.6% (active).
For the molecule `CC1CCN(C(=O)c2ccc(CS(=O)(=O)Cc3ccccc3)cc2)CC1`, the inhibition is 12.8%.
In the case of `c1ccc2nc(-c3ccc(N4CCOCC4)cc3)ccc2c1`, the inhibition is -59.7%.
Regarding `Cc1nc(N/N=C/c2ccccn2)sc1C`, the inhibition was 56.9% (active).
With `O=C(CC1C(=O)NCCN1Cc1ccccc1)NCCCOc1cccnc1` (configuration not stated), the inhibition is 9.1%.
Consider `O=C(N/N=C/c1ccc2c(c1)OCO2)c1ccc2c(c1)OCO2`, for which the inhibition was -137%.
As to `COC(=O)N1C(=O)[C@](c2ccsc2)(C(C)C)N1C(=O)OC`, the inhibition is 32.8%.
With `CCCNC(=O)c1cc(S(=O)(=O)N2CCc3ccccc32)cn1C`, the inhibition is 52.1% (active).
On to `COc1ccccc1NS(=O)(=O)c1cccc(C(=O)NN=C2CCCC2)c1`, for which the inhibition was 4.3%.
For `CCCCn1c(SCC(=O)c2ccccc2)nc2ccsc2c1=O`, the inhibition was 13.3%.
Consider `COc1ccc(CC(NC(C)=O)C(=O)NC2CCN(C(=O)C3CCCCC3)CC2)cc1OC` (configuration not stated), for which the inhibition was 13.5%.
Consider `CC(C)CCNC(=O)c1cc(S(=O)(=O)N2CCc3ccccc32)cn1C`, for which the inhibition was 26.2%.
With `CCCCCCCCCc1nc2sc3c(c2c(=O)n1NC(=O)c1ccccc1[N+](=O)[O-])CC(C)(C)OC3`, the inhibition is 12.2%.
In the case of `OCCNc1ncnc2ccc(Br)cc12`, the inhibition was 23%.
Take `CCCc1cc(=O)oc2c3c(c(Cl)cc12)OCN(CCCO)C3`: the inhibition was -64.8%.
The value for `Cc1ccccc1-n1nnnc1SC1CCOC1=O` (configuration not stated) was 5.6%; that for `C=CCNS(=O)(=O)CC12CCC(CC1=O)C2(C)C` (configuration not stated) was 5.2%.
The value for `Cc1cccc(SCC(=O)Nc2ccc3c(c2)OCCO3)c1` was -70.2%; that for `COc1ccc(S(=O)(=O)N2CCC(N3CCN(c4ccccc4)CC3)CC2)cc1` was 16.7%.
The value for `CC1CCCN(c2ncnc3c2cnn3-c2ccc(Cl)cc2)C1` (configuration not stated) was 86.2% (active); that for `COCCn1c(C)cc(C2=NNC(=Nc3ccc(Cl)cc3Cl)SC2)c1C` was 8.7%.
In the case of `COc1ccccc1CNC(=O)N1CCN(c2ccccc2)CC1`, the inhibition is 8.6%.
The same measure for `CCCN1C2CCCC1CC(NC(=O)C1CCCCC1)C2` (configuration not stated): -3.5%.
The value for `Cc1nnsc1C(=O)NC1CCCc2c1cnn2-c1ccccc1F` (configuration not stated) was 51.1% (active).
`Cc1ccc(C2CC(c3cccs3)=NN2C(=O)CCl)cc1` (configuration not stated): the inhibition was 37.3%.
The same measure for `NC(=O)c1ccc(NC(=O)Cc2csc(-c3ccccc3)n2)cc1`: 8%; for `Cc1ccccc1NC(=S)NNc1ncc(C(F)(F)F)cc1Cl`: 4.9%.
For `Cc1onc(-c2c(Cl)cccc2Cl)c1C(=O)NC(=S)N1CCOCC1`, the inhibition was 11.9%.
With `COc1ccc(Cl)cc1NC(=S)Nc1ccccc1C`, the inhibition was 0.6%.
Take `O=C(N/N=C/c1ccc([N+](=O)[O-])o1)C1CC1`: the inhibition was 23.5%.
Turning to `O=C(NC1CCCCC1)C(c1ccc(O)cc1)N(C(=O)c1cnccn1)c1cccc(F)c1` (configuration not stated), the inhibition was 3.4%.
Turning to `Cc1ccc(C(=O)Nc2cccc(C(F)(F)F)c2)cc1Nc1ccccn1`, the inhibition is -0.8%.
As for `Cc1onc(-c2ccccc2Cl)c1C(=O)N1CCCCC1C(=O)O` (configuration not stated), the inhibition is 8%.
As to `O=C(NC1CCCCCC1)c1ccc(OCC2CCCO2)cc1` (configuration not stated), the inhibition was -82%.
Turning to `CCC(C(=O)NCCCN1CCCCCC1)n1nc(C)c2sc3ccccc3c2c1=O` (configuration not stated), the inhibition is -40.3%.
The same measure for `O=C(N/N=C/c1cc([N+](=O)[O-])ccc1O)C12CC3CC(CC(C3)C1)C2`: 15%; for `COc1ccccc1NC1=C(C)C(=O)CC1`: 5.8%.
The same measure for `COc1ccccc1/C=C/C(C)=O`: -13.4%.
With `COc1ccc(OC)c(S(=O)(=O)N/N=C\c2ccc3c(c2)OCO3)c1`, the inhibition was -26.9%.
The value for `CC(Oc1cc(C(F)(F)F)cc(C(F)(F)F)c1)C(=O)NC(N)=O` (configuration not stated) was 11.1%.
With `O=C1CCCCC1Sc1nnc(-c2ccc3c(c2)OCO3)o1` (configuration not stated), the inhibition was 71.3% (active).
Consider `CCCC(=O)NC(c1ccc(C(C)C)cc1)c1ccc2cccnc2c1O` (configuration not stated), for which the inhibition is 21.9%.
